EBNA-1 inhibitor = EBNA-1 DNA-binding inhibitors, primary screen, biochemical, fluorescence polarization | inhibition, % at 14.8 µM | 0.34% of 300,000 active; in the data active = inhibition above about 28%
Keap1-Nrf2 PPI = Keap1-Nrf2 protein-protein interaction inhibitors, primary screen, biochemical, fluorescence polarization, single point; Keap1 Kelch-Nrf2 peptide fluorescence polarization, 1536-well; inhibition, % at 9.4 µM; 0.15% of 340,000 active; in the data active = inhibition above about 12%;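 note: human Keap1 Kelch domain with fluorescein labeled Nrf2 9mer peptide probe; higher means more block of Keap1 binding to Nrf2 peptide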
ZTA DNA inh = counter-screen for EBNA-1 inhibitors: inhibitors of Epstein-Barr virus ZTA | inhibition, % at 11 µM | ZTA-DNA binding, fluorescence polarization | 0.15% of 320,000 active; in the data active = inhibition above about 33%
C-LANA FP = inhibitors of KSHV C-LANA binding to DNA, primary screen, biochemical, fluorescence polarization, FAM-LBS DNA, MBP-C-LANA, single point. Kaposi's sarcoma herpesvirus LANA C-terminal domain (residues 932-1162) DNA binding. 0.078% of 340,000 active. inhibition, % at 9 µM;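 active = highest replicate inhibition at or above 60% at 9 µM, even if other replicates fall short; inactive = all replicates below 60% inhibition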
E coli Lon inh = inhibitors of E. coli Lon protease, primary screen, biochemical, fluorescence polarization | AID 602123, 2011 | P0A9M0 | 0.42% of 360,000 active | inhibition, % at 7.94 µM | purified E. coli Lon protease; in the data active = inhibition above about 13%, passing the limit was not always enough
Target sequence (P0A9M0 whole entry, looked up): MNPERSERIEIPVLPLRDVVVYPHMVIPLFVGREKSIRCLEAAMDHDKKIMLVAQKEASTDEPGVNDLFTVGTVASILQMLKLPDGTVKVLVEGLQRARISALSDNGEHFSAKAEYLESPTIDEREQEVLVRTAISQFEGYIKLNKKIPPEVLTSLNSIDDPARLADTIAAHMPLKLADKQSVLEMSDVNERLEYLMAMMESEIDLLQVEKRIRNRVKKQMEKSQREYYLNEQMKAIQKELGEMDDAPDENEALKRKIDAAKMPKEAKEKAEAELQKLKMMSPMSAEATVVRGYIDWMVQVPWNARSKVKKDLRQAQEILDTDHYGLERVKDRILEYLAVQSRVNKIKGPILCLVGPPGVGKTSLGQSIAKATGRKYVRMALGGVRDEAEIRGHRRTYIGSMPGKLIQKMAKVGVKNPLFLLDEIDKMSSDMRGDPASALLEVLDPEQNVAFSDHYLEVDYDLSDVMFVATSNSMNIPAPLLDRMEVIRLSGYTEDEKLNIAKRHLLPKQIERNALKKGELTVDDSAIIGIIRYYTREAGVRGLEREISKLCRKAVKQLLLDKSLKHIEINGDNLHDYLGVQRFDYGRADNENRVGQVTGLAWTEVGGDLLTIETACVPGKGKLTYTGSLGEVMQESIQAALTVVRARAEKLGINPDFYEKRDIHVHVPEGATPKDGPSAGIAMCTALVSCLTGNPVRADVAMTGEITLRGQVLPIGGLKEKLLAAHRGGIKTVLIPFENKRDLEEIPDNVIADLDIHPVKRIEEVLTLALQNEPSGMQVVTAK
Keap1 TSA = Keap1 Kelch domain binders by thermal stabilisation, dose response, biophysical, thermal shift, RT-PCR instrument, cherry-pick | AID 651823, 2012 | delta Tm; stronger effect = higher value | shares compounds with Keap1-Nrf2 PPI | 8% of 400 active | max delta Tm, degrees C; in the data active = max delta Tm above about 0.48 degrees C
Sypro dye melt = Sypro Orange dye melt without protein, dose response, artefact control for Keap1-Nrf2 interaction inhibitor project, biochemical, thermal shift counterscreen, cherry-pick. Sypro Orange dye-only thermal melt, no protein, delta Tm; top dose 26 µM. shares compounds with Keap1-Nrf2 PPI. delta Tm, degrees C (no concentration beside the values). 140 tested, under 10 active;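 active = at highest dose tested, delta Tm positive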
eLon confirm = E. coli Lon protease inhibitor retest, confirmation, biochemical, fluorescence polarization; shares compounds with E coli Lon inh; purified E. coli Lon; inhibition, % at 7.94 µM; 31% of 1,400 active; AID 602230, 2012; in the data active = inhibition above about 16%
A number is an active result; n = inactive; x = not tested or not shown; + = active, no number. Rows were chosen to be rich in hits. Some 0.85% of all compounds tested hit in one or more screens of this group.

SMILES | EBNA-1 inhibitor | Keap1-Nrf2 PPI | ZTA DNA inh | C-LANA FP | E coli Lon inh | Keap1 TSA | eLon confirm | others
N=c1c(C(=O)NC2CCCC2)cc2c(=O)n3ccccc3nc2n1C1CCCCC1 | n | 17 | n | n | n | n | x
O=C1N=C(N2CCN(c3ccccc3)CC2)S/C1=C\c1ccco1 | n | n | n | n | n | x | x
COc1[nH]c(/N=C/c2ccccc2)c(C#N)c1C#N | n | 78 | n | 102 | 149 | n | n
CCN1CCN(S(=O)(=O)c2ccc(Cl)c(C(=O)NC3CCC(C)CC3)c2)CC1 (centres undefined) | x | 29 | n | n | n | n | x | Sypro dye melt=n
COc1cc2c(C#N)c(N3CCCCC3)nc(N)c2c(N)n1 | n | n | n | n | n | x | x
COc1cccc(CNC(=O)c2ccc(CS(=O)c3ccccc3)o2)c1 (centres undefined) | n | n | n | n | n | x | x
COc1ccc(C(=O)N2CCCC2)cc1 | n | n | n | n | n | x | x
CCOc1cc(C2C(C#N)=C(N)OC(C)=C2C(C)=O)cc(Br)c1O (centres undefined) | n | 26 | n | n | 24 | n | n
CC(C)N1CCC(C)(C(=O)Nc2cc(-c3ccccc3)nn2C)C1 (centres undefined) | x | x | x | x | n | x | x
NS(=O)(=O)c1ccc(N/N=C/c2ccc(O)cc2O)c([N+](=O)[O-])c1 | n | n | n | n | n | x | x
Cc1ccccc1-c1nc(CS(=O)(=O)CC(=O)N2CCN(C)CC2)c(C)o1 | n | n | n | n | n | x | x
CC1=C(C(=O)N(C)C)CC(CC(=O)NC(c2ccccc2)c2ccccc2)C(=O)N1CCCN1CCCC1=O (centres undefined) | x | x | x | x | n | x | x
CCCCC1OC23CCCCC2C(C#N)(C#N)C1(C#N)C(=N)O3 (centres undefined) | n | 24 | n | n | 26 | n | n | Sypro dye melt=n
COc1cccc2c1C(=O)c1c(O)c3c(c(O)c1C2=O)CC(O)(C(C)=O)CC3OC1CC(N(C)C)C(O)C(C)O1 (centres undefined) | x | + | x | 117 | + | n | +
CC(=O)c1ccc(S(=O)(=O)NCCC(=O)NC2CCN(Cc3ccccc3)CC2)cc1 | x | n | x | x | n | x | x
O=C(NCCO)c1ccc(Cl)c(Cl)c1 | n | n | n | n | n | x | x
CCC1NC(=O)c2cc3ccccc3cc2-n2c1nc1ccc(F)cc1c2=O (centres undefined) | x | x | x | x | n | x | x
Cc1nc(N2N=C(c3ccc(Cl)cc3)CC2c2ccco2)sc1C(=O)N(C)C (centres undefined) | n | n | n | n | n | x | x
Cc1ccc(Cn2c(=N)c(C(=O)NC3CCCC3)cc3c(=O)n4ccccc4nc32)cc1 | n | 16 | n | n | n | n | x | Sypro dye melt=n
COc1cc(NS(=O)(=O)c2ccc(NC(=S)NC(=O)/C=C/c3ccco3)cc2)ncn1 | x | 17 | x | n | n | 0.83 | x
CSCCC(NC(=O)COc1ccccc1)C(=O)N1CCN(c2ccccc2O)CC1 (centres undefined) | n | n | n | n | 71 | x | n
NC(=O)C1CCN(C2=C(Cl)C(=O)c3ccccc3C2=O)CC1 | n | 14 | n | n | n | n | x
Cc1ccc(C2=CC(c3cccs3)n3nnnc3N2)cc1 (centres undefined) | n | 35 | n | n | n | n | x | Sypro dye melt=n
CCN1CCN(c2ccc(S(=O)(=O)N3CCCCC3)cc2NC(=O)CC(C)c2ccccc2)CC1 (centres undefined) | n | n | n | n | n | x | x
CCOC(=O)N1CCN(Cc2ccccc2Cl)CC1 | n | 15 | n | n | n | n | x
SMILES | EBNA-1 inhibitor | Keap1-Nrf2 PPI | ZTA DNA inh | C-LANA FP | E coli Lon inh | Keap1 TSA | eLon confirm | others
CCCN1CCN(CCCNC(=O)CCCn2nc(C)c3sc4ccccc4c3c2=O)CC1 | n | n | n | n | n | x | x
Cc1cc(C)c(Cn2c(=O)n(CCCC(=O)NCc3ccco3)c(=O)c3ccccc32)c(C)c1 | n | n | n | n | 18 | x | n
CCCCC1OC23CCCCC2C(C#N)(C(=N)O3)C1(C#N)C#N (centres undefined) | n | 20 | n | n | 25 | n | n
Cc1ccccc1C(=O)Nc1nnc([C@@H]2C[C@H](O)[C@@H](CO)O2)s1 | x | x | x | x | n | x | x
Cc1cc2oc(=O)cc(CN3CCN(Cc4ccccc4)CC3)c2cc1Cl | n | n | n | n | 21 | x | n
CN1C(=O)NC(c2ccccc2[N+](=O)[O-])C2=C1CCCC2=O (centres undefined) | n | 29 | n | n | + | n | + | Sypro dye melt=n
COc1cc(NC(=S)NC(=O)c2ccc(C(C)(C)C)cc2)ccc1NC(=O)c1cccs1 | n | n | n | n | n | x | x
O=c1c2ccccc2nc(SCc2ccc([N+](=O)[O-])cc2)n1-c1ccccc1 | n | n | n | n | n | x | x
O=C(Nc1nc2c(Br)cccc2s1)C1CC1 | n | n | n | n | 23 | x | 81
C=CCOc1ccccc1CNc1cccc(F)c1 | n | n | n | n | n | x | x
CN(C)S(=O)(=O)c1ccc(NC(=O)CSc2nnc(-c3ccco3)n2N)cc1 | x | n | x | n | n | x | x
O=C1NC[C@@H](CCCCN2C[C@H](Cc3ccccc3)N(CCC3CCCCC3)C(=O)C2=O)N(CC2CCCCC2)C1=O | x | x | x | x | n | x | x
O=C(CNC(=O)c1cncc(Br)c1)Nc1ccc(F)c(F)c1F | n | n | n | n | n | x | x
CN1C(=O)CON=C1c1cccc2ccccc12 | x | x | x | x | n | x | x
COc1ccc(N2CCN(C3CCCCC3NS(=O)(=O)c3ccc(Cl)cc3)CC2)cc1 (centres undefined) | n | n | n | n | n | x | x
O=C(COC(=O)/C=C/c1cccc(Cl)c1)NC1CC1 | x | 24 | n | n | n | n | x | Sypro dye melt=n
COc1ccc2nc3ccccc3[n+]([O-])c2c1 | x | 39 | x | n | 194 | n | 138
Cc1cc(C)c2nc3sc(C(=O)N4CCOCC4)c(N)c3cc2c1 | n | 14 | n | n | n | n | x
CSCCC(NC(=O)COc1ccccc1)C(=O)N1CCN(c2ccccc2Cl)CC1 (centres undefined) | n | n | n | n | n | x | x
CCN1/C(=C\C=C(C(C)=O)C(C)=O)Sc2ccccc21 | n | n | n | n | n | x | x
O=C(COC(=O)c1ccncc1)Nc1cccc2ccccc12 | x | 14 | x | n | n | n | x
CC(=O)NCc1ccc(C(=O)CSc2nnc(C3CC3)n2C2CC2)cc1 | x | n | n | n | n | x | x
COCC1CCN(Cc2c(C(=O)N3CCN(C4CCCCC4)CC3)nc3ccccn23)C1 (centres undefined) | n | n | n | n | 26 | x | n
CCCNC(=O)c1ccc2c(=O)c(O)c(C)[nH]c2c1 | n | n | n | n | n | x | x
CCCCOc1ccc(/C=C2/Sc3ccccc3C2=O)cc1 | n | 13 | n | n | n | n | x

Screens as filed in PubChem BioAssay.
